Columns and labels:
Assay in all cases: PBM binding z-score (relative to random genomic background probes); higher = stronger binding; sequences stand for … in GC…GCGATTGACAGCGTAGAATGAAGG
[1] = tested on: FXR:RXRa (NR concentration 270 nM, RXRa partner concentration 90 nM)
How it was run: (§1)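 Binding z-scores were set against random background probes. The data came from custom Agilent 4×180K protein-binding microarrays carrying double-stranded probes with 34-nt variable regions, incubated 1 h with ligand-free nuclear receptor dimers. Partner-specific antibodies detected binding, and scanned fluorescence was regression-normalized.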

[2] = tested on: LXRa:RXRa (NR concentration 270 nM, RXRa partner concentration 90 nM)
How it was run: as §1

[3] = tested on: LXRa homodimer (NR concentration 270 nM)
How it was run: as §1

[4] = tested on: LXRb:RXRa (NR concentration 270 nM, RXRa partner concentration 90 nM)
How it was run: as §1

[5] = tested on: LXRb homodimer (NR concentration 270 nM)
How it was run: as §1

[6] = tested on: PPARa:RXRa (NR concentration 270 nM, RXRa partner concentration 90 nM)
How it was run: as §1

[7] = tested on: PPARg:RXRa (NR concentration 180 nM, RXRa partner concentration 90 nM)
How it was run: as §1

[8] = tested on: PPARg:RXRa 270nM:90nM, anti-RXR (NR concentration 270 nM, RXRa partner concentration 90 nM)
How it was run: as §1

[9] = tested on: PPARg:RXRa 30nM:10nM, anti-RXR (NR concentration 30 nM, RXRa partner concentration 10 nM)
How it was run: as §1

[10] = tested on: PPARg:RXRa 90nM:30nM, anti-RXR (NR concentration 90 nM, RXRa partner concentration 30 nM)
How it was run: as §1

[11] = tested on: PPARg:RXRa DBDmut IVT, anti-RXR (DBD mutation: RXRa K156A/R161A, NR concentration 270 nM, RXRa partner concentration 90 nM)
How it was run: as §1

[12] = tested on: PPARg:RXRa IVT, anti-PPARg (NR concentration 270 nM, RXRa partner concentration 90 nM)
How it was run: as §1

[13] = tested on: PPARg DBDmut:RXRa IVT, anti-PPARg (DBD mutation: PPARg1 K132A/R137A, NR concentration 270 nM, RXRa partner concentration 90 nM)
How it was run: as §1

[14] = tested on: PPARg DBDmut IVT, anti-PPARg (DBD mutation: PPARg1 K132A/R137A, NR concentration 270 nM)
How it was run: as §1

[15] = tested on: PPARg homodimer (NR concentration 180 nM)
How it was run: as §1

[16] = tested on: PXR:RXRa (NR concentration 270 nM, RXRa partner concentration 90 nM)
How it was run: as §1

[17] = tested on: PXR homodimer (NR concentration 270 nM)
How it was run: as §1

[18] = tested on: RARa:RXR (NR concentration 270 nM, RXRa partner concentration 90 nM)
How it was run: as §1

[19] = tested on: RARa homodimer (NR concentration 270 nM)
How it was run: as §1

[20] = tested on: RARb:RXRa (NR concentration 270 nM, RXRa partner concentration 90 nM)
How it was run: as §1

Sequence	PBM binding z-score [1]	PBM binding z-score [2]	PBM binding z-score [3]	PBM binding z-score [4]	PBM binding z-score [5]	PBM binding z-score [6]	PBM binding z-score [7]	PBM binding z-score [8]	PBM binding z-score [9]	PBM binding z-score [10]	PBM binding z-score [11]	PBM binding z-score [12]	PBM binding z-score [13]	PBM binding z-score [14]	PBM binding z-score [15]	PBM binding z-score [16]	PBM binding z-score [17]	PBM binding z-score [18]	PBM binding z-score [19]	PBM binding z-score [20]
GCATATAGGGAATACAAGGTGAAAGTCCGATTGT	0.23	-0.211	-0.101	-0.103	-0.489	0.924	0.818	0.797	0.0214	0.338	1.83	1.35	0.819	-0.152	0.308	0.0196	-0.0382	1.58	0.263	0.266
GATACTGGGTCAAGGCCAGAGTACGCGTATTGAT	2.37	1.21	-0.0541	1.22	-0.791	4.05	5.9	5.27	2.7	4.74	6.7	7.44	0.217	1.07	1.49	1.23	-0.00412	1.72	0.506	3.48
CCAGACAAGTGAGAAGGTAACTCAGCCTCGATTA	-0.1	0.185	0.265	0.312	0.105	-0.0657	0.295	-0.204	-0.274	-0.419	0.321	-0.293	-0.675	-0.316	1.29	-0.132	0.602	0.088	1.08	0.0534
AATACAGGGTCAGCGTAGGCCAGAGTACGCACAG	5.67	4.35	0.74	2.92	0.652	4.74	4.5	3.96	0.97	2.52	1.94	3.32	1.54	1.65	1.81	3.51	0.39	3.85	0.496	4.15
ACTGACGGGTCAACGAGGTTATAGCACGCGTATA	5.56	4.16	0.67	3.43	0.166	5.03	3.34	3.77	0.997	2.17	0.94	2.54	0.338	0.241	1.88	4.39	2.3	4.36	0.626	3.87
CGGCCAAGGTCAGAGAGGTCAGTGAATGCCGAGT	6.02	5.04	2.26	4.41	-0.527	4.79	3.72	4.34	0.655	2.75	3.09	3.49	-0.798	-1.36	3.78	5.99	12	5.43	1.18	5.21
ATCTCTAGGGAACAAGTTCAGTGAAAGAGAGGAC	0.199	0.374	0.318	0.32	0.577	0.667	0.723	1.08	0.126	0.728	0.484	0.703	0.478	0.258	0.773	1.36	1.25	0.667	0.314	1.3
TCAGACAGGGGAAGGTAACTCAGGTACGCAGTCG	0.82	1.65	0.166	1.3	0.859	0.994	0.622	2.06	3.77	2.68	2.26	0.171	0.134	-0.73	0.755	0.624	0.441	0.193	0.801	0.352
GCTCGAAGGACAAGGTCAGAGCTTTGTCCGTAGA	1.53	1.79	-0.456	0.996	-0.575	2.56	0.738	1.72	-0.296	0.829	-0.135	0.583	-0.7	-0.691	0.73	1.59	-0.626	2.28	-0.618	3.44
CGAACCAGGTCATTGACAGGACAGTGAATAGTAA	5.53	3.65	0.747	2.7	0.324	4.37	4.46	4.07	0.956	2.96	4.92	5.01	0.122	0.405	1.32	2.53	0.75	2.92	0.518	3.58
ATCGAAAGGTCGAGGTGAGTATCGAGAAAGGGAA	4.43	3.37	-0.107	2.73	0.435	4.56	3.35	3.74	1.49	2.48	0.319	2.07	0.156	0.836	1.5	2.44	0.217	3.52	0.474	4.2
TGTCAAAGTTCAAACGTAACGTAAGTATCCACAC	7.01	6.81	5.78	4.82	3	5.43	8.29	7.51	5.26	7.39	0.502	4.09	1.75	1.83	2.5	5.07	4.65	3.8	1.09	4.99
AGTCAAAGTTCAGTACGAGGTAACGTAAAGCACG	3.32	3.34	1.28	1.83	0.584	2.76	3.76	4.15	1.8	2.93	-0.11	1.83	0.68	0.981	1.69	3.02	1.72	2.35	1.06	4.11
TGTGAAAGTTCAAAGGTAACGTAAGTATCCACAC	6.55	5.73	4.61	4.36	2.11	5.49	6.77	6.84	4.1	6.25	-0.131	3.37	1.69	1.46	2.73	5.64	4.19	6.09	1.81	4.74

From the supplement of paper PMC6555819
